Assay results as given in the supplement of paper PMC11732987, “Enantioselective OTUD7B fragment discovery through chemoproteomics screening and high-throughput optimisation” (Communications Chemistry, 2025).

Key:
Test in all cases: log2 ratio of Biotin-Ahx-Ub-VS probe labelling (fragment/DMSO); higher = less target engagement (more negative = stronger competition), active = hit call of the paper (q ≤ 0.05, log2 ratio ≤ -1)
Conditions in all cases: compound concentration: 200 uM; treatment time: 3 h
USP9X = USP9X (UniProt Q93008)
Chain of USP9X (Q93008 whole entry, the tested form may be a part): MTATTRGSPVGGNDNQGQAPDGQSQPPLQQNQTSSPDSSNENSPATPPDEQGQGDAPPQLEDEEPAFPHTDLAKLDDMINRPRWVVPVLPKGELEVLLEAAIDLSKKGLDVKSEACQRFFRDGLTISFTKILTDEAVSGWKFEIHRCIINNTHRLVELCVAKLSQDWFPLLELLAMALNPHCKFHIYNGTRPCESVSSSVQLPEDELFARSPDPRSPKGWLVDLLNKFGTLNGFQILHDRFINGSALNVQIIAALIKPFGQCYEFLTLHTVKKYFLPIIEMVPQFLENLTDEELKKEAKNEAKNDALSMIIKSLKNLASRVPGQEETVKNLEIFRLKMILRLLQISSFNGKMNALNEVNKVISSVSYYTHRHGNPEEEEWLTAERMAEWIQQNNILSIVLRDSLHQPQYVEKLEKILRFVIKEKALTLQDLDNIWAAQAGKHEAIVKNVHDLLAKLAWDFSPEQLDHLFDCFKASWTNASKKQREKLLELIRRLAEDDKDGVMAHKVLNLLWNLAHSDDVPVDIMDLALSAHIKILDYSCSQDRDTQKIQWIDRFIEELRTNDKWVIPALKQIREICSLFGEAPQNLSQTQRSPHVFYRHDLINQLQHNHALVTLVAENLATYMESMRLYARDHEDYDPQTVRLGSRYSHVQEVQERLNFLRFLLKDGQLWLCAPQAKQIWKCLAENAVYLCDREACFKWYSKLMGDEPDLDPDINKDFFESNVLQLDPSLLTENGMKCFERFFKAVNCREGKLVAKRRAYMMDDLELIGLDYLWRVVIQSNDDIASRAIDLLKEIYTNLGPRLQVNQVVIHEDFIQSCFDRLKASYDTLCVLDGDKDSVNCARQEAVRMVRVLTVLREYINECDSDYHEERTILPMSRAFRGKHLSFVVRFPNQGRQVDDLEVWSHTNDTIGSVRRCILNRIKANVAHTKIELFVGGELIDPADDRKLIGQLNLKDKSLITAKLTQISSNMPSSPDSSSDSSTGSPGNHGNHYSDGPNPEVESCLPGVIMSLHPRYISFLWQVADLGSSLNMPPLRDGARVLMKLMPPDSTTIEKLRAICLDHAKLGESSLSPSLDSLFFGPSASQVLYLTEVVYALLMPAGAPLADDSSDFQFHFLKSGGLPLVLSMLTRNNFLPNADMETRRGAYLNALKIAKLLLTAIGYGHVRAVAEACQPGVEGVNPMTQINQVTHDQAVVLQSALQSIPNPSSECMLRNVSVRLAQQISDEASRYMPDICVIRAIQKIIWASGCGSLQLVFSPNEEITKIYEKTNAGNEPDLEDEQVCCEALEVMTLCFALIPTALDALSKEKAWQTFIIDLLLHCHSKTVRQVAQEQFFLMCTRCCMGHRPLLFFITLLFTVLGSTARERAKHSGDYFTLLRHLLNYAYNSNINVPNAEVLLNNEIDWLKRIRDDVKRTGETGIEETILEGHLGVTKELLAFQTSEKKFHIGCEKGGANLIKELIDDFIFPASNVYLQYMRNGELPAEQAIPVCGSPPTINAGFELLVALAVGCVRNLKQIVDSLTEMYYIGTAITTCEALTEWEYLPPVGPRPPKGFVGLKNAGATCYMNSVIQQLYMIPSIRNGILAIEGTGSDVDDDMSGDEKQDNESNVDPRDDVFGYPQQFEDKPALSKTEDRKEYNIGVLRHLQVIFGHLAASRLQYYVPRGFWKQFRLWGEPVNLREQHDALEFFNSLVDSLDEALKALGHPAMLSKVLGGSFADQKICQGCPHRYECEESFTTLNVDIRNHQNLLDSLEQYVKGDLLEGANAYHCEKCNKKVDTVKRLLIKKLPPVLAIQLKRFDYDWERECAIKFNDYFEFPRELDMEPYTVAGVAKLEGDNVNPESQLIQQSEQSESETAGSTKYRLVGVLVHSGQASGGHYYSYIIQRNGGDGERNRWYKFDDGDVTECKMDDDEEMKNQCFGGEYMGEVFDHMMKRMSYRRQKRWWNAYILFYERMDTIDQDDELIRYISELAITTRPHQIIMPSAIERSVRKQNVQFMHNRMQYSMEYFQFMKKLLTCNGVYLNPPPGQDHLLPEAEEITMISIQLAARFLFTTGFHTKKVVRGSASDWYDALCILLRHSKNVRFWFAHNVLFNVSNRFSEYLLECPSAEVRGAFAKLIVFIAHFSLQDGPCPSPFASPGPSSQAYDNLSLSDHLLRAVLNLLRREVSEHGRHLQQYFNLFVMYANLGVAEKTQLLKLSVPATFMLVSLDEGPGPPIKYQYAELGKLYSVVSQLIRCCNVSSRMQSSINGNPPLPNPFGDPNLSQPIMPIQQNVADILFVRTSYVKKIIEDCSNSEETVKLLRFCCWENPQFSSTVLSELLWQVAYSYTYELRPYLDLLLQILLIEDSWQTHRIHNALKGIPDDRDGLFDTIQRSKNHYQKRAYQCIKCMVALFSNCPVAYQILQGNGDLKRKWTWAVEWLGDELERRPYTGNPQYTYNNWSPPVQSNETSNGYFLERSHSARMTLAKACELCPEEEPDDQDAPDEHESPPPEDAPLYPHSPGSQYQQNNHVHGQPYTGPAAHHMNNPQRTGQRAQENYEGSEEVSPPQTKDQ
Method in brief: (§1)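 HEK293T lysate (495 µg per sample, in Tris/CHAPS/IGEPAL buffer with protease inhibitors) was treated in triplicate with fragment at 200 µM or with DMSO for 3 h. It was then treated with Biotin-Ahx-Ub-VS (0.5 µM final) for 1 h. Labelled DUBs were NeutrAvidin-enriched, digested with LysC and trypsin, and run by diaPASEF LC-MS/MS. Spectronaut label-free quantities were global-median-normalised. Values are average log2 ratios fragment/DMSO by unpaired t-test, using proteins with ≥2 unique peptides.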

UniProt O00487 = target: UniProt O00487
Chain of UniProt O00487 (O00487 whole entry): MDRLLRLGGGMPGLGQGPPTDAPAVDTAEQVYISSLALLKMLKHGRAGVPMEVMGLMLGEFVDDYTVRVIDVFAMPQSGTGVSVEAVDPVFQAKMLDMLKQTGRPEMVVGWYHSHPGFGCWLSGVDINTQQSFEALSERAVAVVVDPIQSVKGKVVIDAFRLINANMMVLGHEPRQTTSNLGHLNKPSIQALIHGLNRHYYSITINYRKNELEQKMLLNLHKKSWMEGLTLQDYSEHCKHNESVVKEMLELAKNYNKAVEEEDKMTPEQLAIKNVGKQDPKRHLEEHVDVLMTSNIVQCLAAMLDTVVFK
Method in brief: as §1

UniProt O00507 = target: UniProt O00507
Method in brief: as §1

UniProt P51784 = target: UniProt P51784
Chain of UniProt P51784 (P51784 whole entry): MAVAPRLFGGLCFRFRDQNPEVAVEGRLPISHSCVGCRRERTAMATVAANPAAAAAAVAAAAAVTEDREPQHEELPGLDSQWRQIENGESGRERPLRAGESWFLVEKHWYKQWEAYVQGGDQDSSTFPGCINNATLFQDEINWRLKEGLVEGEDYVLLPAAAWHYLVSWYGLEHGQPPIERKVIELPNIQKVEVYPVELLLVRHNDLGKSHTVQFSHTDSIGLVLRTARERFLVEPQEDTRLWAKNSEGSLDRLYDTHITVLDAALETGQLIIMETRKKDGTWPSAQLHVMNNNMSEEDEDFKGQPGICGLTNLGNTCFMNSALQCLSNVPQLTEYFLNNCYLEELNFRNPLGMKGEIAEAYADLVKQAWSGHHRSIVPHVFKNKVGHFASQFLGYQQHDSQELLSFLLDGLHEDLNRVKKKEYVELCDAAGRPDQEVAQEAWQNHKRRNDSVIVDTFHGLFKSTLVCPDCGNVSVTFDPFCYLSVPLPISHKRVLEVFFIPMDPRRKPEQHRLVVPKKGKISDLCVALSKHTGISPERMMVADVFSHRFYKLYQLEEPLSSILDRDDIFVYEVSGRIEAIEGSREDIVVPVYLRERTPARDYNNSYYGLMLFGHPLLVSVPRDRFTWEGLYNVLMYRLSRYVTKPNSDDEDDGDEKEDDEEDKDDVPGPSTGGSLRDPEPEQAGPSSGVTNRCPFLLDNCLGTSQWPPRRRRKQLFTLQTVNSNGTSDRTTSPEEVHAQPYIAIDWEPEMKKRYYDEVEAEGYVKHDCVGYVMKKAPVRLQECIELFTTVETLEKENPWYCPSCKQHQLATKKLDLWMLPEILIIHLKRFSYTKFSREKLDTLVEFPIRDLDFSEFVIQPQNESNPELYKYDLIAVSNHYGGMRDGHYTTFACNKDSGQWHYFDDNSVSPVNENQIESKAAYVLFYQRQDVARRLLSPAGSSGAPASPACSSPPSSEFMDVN
Method in brief: as §1

UniProt Q5T2D3 = target: T1, UniProt Q5T2D3
T1 sequence (whole entry): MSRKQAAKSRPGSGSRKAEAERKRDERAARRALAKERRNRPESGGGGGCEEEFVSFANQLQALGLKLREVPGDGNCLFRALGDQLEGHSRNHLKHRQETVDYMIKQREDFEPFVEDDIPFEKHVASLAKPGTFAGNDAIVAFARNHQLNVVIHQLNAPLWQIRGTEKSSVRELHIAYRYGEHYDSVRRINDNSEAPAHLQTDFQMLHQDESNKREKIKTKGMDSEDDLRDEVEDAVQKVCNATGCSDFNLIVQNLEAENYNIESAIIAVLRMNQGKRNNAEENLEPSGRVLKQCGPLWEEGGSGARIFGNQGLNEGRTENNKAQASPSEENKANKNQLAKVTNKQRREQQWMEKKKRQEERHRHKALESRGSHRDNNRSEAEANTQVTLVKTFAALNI
Method in brief: as §1

UniProt Q8TE49 = target: T2, UniProt Q8TE49
T2 sequence (whole entry): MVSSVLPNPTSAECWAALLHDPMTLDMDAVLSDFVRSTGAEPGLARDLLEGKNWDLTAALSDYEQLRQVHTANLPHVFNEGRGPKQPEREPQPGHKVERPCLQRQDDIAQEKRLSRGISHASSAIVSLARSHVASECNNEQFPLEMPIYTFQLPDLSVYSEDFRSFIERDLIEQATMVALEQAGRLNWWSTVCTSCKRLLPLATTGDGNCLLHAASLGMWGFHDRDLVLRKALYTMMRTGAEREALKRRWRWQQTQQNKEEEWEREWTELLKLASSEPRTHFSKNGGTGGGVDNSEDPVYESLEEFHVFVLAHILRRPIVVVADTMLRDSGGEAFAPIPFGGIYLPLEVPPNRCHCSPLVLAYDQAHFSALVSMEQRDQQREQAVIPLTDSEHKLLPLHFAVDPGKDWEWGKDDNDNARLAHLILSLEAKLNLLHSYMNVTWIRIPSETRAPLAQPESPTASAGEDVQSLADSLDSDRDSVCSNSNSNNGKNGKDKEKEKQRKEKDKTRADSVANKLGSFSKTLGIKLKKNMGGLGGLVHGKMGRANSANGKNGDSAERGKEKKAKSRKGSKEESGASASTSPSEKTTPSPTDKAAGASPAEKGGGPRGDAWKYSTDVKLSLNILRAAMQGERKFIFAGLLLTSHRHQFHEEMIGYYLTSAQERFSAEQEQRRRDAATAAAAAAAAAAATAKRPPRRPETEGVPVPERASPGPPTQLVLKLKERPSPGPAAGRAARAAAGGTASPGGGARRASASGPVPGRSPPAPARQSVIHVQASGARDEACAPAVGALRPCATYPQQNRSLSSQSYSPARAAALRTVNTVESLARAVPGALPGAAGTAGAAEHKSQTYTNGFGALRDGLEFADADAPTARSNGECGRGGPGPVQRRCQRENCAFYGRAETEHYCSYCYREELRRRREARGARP
Method in brief: as §1

UniProt Q9P2H5 = target: T3, UniProt Q9P2H5
T3 sequence (whole entry): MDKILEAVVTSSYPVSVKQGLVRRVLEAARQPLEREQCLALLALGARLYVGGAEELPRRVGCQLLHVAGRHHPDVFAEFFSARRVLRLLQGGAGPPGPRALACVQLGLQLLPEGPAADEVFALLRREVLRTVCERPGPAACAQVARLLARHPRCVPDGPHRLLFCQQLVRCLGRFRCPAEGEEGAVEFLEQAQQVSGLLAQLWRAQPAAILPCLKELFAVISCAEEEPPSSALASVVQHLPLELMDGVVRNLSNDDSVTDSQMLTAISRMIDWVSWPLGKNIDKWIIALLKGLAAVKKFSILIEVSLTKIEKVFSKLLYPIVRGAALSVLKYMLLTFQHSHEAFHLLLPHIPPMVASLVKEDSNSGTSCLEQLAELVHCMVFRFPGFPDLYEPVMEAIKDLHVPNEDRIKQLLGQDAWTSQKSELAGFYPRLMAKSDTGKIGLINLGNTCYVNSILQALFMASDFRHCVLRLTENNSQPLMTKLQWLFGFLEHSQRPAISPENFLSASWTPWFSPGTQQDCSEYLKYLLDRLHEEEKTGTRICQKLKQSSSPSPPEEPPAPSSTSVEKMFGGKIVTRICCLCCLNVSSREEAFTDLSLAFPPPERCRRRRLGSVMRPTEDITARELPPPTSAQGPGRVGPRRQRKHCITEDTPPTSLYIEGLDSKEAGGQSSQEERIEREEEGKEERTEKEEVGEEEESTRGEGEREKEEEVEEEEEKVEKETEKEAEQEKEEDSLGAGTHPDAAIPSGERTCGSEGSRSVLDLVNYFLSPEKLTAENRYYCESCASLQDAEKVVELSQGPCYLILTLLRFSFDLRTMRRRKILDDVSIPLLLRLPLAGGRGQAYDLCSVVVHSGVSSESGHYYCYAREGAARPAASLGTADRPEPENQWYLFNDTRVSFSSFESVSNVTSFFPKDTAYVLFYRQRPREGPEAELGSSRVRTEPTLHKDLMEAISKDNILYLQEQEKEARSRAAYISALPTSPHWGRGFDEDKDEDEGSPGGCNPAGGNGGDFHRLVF
Method in brief: as §1

UniProt Q9UGI0 = target: T4, UniProt Q9UGI0
T4 sequence (whole entry): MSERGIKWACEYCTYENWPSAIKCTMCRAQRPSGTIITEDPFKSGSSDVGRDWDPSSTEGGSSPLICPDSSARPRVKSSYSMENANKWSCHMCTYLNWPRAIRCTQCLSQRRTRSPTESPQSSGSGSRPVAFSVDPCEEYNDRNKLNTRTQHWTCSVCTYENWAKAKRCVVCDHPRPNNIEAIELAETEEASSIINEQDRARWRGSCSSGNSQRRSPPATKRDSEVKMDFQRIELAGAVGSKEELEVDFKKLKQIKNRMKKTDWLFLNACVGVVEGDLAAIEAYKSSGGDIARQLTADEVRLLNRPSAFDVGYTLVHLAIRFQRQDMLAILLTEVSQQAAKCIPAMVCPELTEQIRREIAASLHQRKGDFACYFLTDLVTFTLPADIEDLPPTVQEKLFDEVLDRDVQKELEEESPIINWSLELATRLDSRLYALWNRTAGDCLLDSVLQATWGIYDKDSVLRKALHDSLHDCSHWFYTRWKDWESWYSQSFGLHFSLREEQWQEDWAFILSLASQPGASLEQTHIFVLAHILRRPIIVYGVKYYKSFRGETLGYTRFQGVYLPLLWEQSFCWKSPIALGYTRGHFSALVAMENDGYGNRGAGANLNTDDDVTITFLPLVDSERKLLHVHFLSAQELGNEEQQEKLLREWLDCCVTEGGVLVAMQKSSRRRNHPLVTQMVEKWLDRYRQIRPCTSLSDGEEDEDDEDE
Method in brief: as §1

YOD1 = target: T5, YOD1 (UniProt Q5VVQ6)
T5 sequence (whole entry): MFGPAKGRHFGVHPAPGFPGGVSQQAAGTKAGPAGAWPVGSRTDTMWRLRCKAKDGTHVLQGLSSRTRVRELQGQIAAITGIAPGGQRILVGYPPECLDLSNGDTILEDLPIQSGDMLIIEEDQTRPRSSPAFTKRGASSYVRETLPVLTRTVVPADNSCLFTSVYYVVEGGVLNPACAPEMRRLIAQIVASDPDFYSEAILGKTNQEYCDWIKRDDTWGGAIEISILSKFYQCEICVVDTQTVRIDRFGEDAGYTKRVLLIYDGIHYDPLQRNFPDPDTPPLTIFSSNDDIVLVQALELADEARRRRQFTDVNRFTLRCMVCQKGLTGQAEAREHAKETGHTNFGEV
Method in brief: as §1

Measured: log2 ratio of Biotin-Ahx-Ub-VS probe labelling

O=C(CCl)N1CCCCCC1c1ncon1 (centres undefined)
inactive: USP9X -0.226 | UniProt O00487 -0.0641 | UniProt O00507 -0.0474 | UniProt P51784 -0.00586 | UniProt Q5T2D3 -0.23 | UniProt Q8TE49 -0.401 | UniProt Q9P2H5 -0.21 | UniProt Q9UGI0 -0.661 | YOD1 0.022
